About 83,000 compounds went through this panel and 20% of them were active in at least one assay; those are over-represented in the sample as a whole.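 Note: values are percent growth. 100 is the growth of untreated cells, values between 100 and 0 indicate rising inhibition; between -100 and 0 indicates cell death.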 A number with no mark means an inactive call. The source made the active and inactive calls. How the source made its calls: active means growth percent below 10; inactive means the rest.

Some test systems named below: DU-145 prostate; K-562 leukemia; MALME-3M melanoma; MDA-MB-231 breast; RXF 393 renal; SF-268 CNS; SF-539 CNS; UACC-257 melanoma; M14 melanoma; SF-295 CNS.
Holding throughout (experiment): NCI-60 one-dose screen, 48 h (100 = growth as untreated, 0 = no growth, -100 = all killed)
Common to all, as to settings: 10 µM unless noted

As to `COc1ccc(C2C=C(c3ccc(N)cc3)N=C3SC=CN32)cc1OC` (stereo not given), the growth is 107% in the assay with DU-145 prostate; 97.5% in the assay on K-562 leukemia; 92.8% with MALME-3M melanoma; 123% with MDA-MB-231 breast; 110% in the assay on RXF 393 renal; 104% in the assay on SF-268 CNS. The growth in the assay with SF-539 CNS is 99.9%; in the assay with UACC-257 melanoma, 103%; with M14 melanoma it was 106%.
For `NC(=N\N=C/c1ccc(O)cc1)/C(N)=N\N=C/c1ccc(O)cc1`, the growth was 63% in the assay with DU-145 prostate; 23.7% in the assay on K-562 leukemia; 65.3% with MALME-3M melanoma; 64.8% in the assay on MDA-MB-231 breast; 105% with RXF 393 renal; 58.4% with SF-268 CNS. Besides, the growth with SF-295 CNS was 29.2%; in the assay with UACC-257 melanoma, 85.4%; with M14 melanoma, 39.5%.
For `Nc1nnc(-c2ccc3ccccc3c2O)o1`, the growth in the assay on DU-145 prostate was 117%; in the assay with K-562 leukemia it was 93.5%; in the assay with MALME-3M melanoma, 89.1%; with MDA-MB-231 breast, 92.4%; in the assay with RXF 393 renal, 99.2%; in the assay on SF-268 CNS it was 94.8%. Further, the growth was 95.7% with SF-539 CNS, 102% with UACC-257 melanoma and 86.4% in the assay on M14 melanoma.
Consider `O=S(=O)(NCCNc1nccc(-c2c(-c3cccc(O)c3)nc3sccn23)n1)c1ccc(F)cc1`, for which the growth in the assay on DU-145 prostate was 78.6%; with K-562 leukemia, 47.8%; with MALME-3M melanoma it was 18.3%; in the assay on MDA-MB-231 breast, 77.6%; with RXF 393 renal, 52.5%; with SF-268 CNS, 73.3%. Besides, the growth with SF-539 CNS is 96.5%; in the assay with UACC-257 melanoma it was -0.678% (active); with M14 melanoma, 27.3%.
On to `OC(c1cc2cc(Br)ccc2c2cc(Br)ccc12)C1CCCCN1` (stereo not given), for which the growth with DU-145 prostate is -93.5% (active); with K-562 leukemia it was -72.2% (active); in the assay on MALME-3M melanoma it was -57.5% (active); in the assay with MDA-MB-231 breast it was -73.5% (active); in the assay on RXF 393 renal, -94.1% (active); in the assay on SF-268 CNS, -84.5% (active). The growth in the assay on SF-539 CNS is -82.9% (active); in the assay on UACC-257 melanoma, -82.9% (active); in the assay with M14 melanoma, -75.8% (active).
Take `COc1cc(-c2nn(-c3cccc(NC(=O)Nc4ccc(Cl)c(C(F)(F)F)c4)c3)cc2-c2ccncc2)ccc1Cl`: the growth is 20.3% with DU-145 prostate; 3.8% (active) in the assay with K-562 leukemia; -14.9% (active) with MALME-3M melanoma; -52.4% (active) in the assay on MDA-MB-231 breast; -27.8% (active) in the assay on RXF 393 renal; 13.8% in the assay with SF-268 CNS. The growth with SF-539 CNS was 6.56% (active); with UACC-257 melanoma, -37.6% (active); with M14 melanoma it was -11.6% (active).
Turning to `COc1cc(C2CC(c3ccc4c(c3)OCO4)=NN2C=O)cc(OC)c1OC` (stereo not given), the growth in the assay with DU-145 prostate is 31.7%; in the assay on K-562 leukemia, 17.6%; in the assay with MALME-3M melanoma, -3.87% (active); in the assay with MDA-MB-231 breast, 68%; in the assay on RXF 393 renal it was 45.7%; in the assay on SF-268 CNS it was 44.8%. Further, the values for the growth with SF-295 CNS, with UACC-257 melanoma and in the assay on M14 melanoma were -1.84% (active), 65.3% and 26.7%, respectively.
`O=C(Nc1cccc(-n2cc(-c3ccncc3)c(-c3ccc(Cl)c(O)c3)n2)c1)Nc1cc(C(F)(F)F)cc(C(F)(F)F)c1`: the growth is -28.2% (active) in the assay with DU-145 prostate; -19.5% (active) with K-562 leukemia; -23% (active) in the assay with MALME-3M melanoma; -88.9% (active) in the assay with MDA-MB-231 breast; -66.7% (active) in the assay with RXF 393 renal; -36.4% (active) with SF-268 CNS. For the same compound, the growth in the assay with SF-539 CNS is -63% (active); in the assay with UACC-257 melanoma it was -50.9% (active); in the assay on M14 melanoma, -37.2% (active).
Regarding `Cc1cc(C)n(-c2nnc3n2N=C(c2ccc(-c4ccccc4)cc2)CS3)n1`, the growth was 66.2% in the assay on DU-145 prostate; 6.94% (active) with K-562 leukemia; 43.5% in the assay with MALME-3M melanoma; 51.1% in the assay on MDA-MB-231 breast; 5.5% (active) with RXF 393 renal; 56.7% with SF-268 CNS. Further, the figures for the growth in the assay on SF-539 CNS, in the assay on UACC-257 melanoma and in the assay on M14 melanoma were 38.7%, 53.7% and 30%, respectively.
For the compound `CN(C)c1ncnc2c1ccn2C1OC(CO)C(O)C1O` (stereo not given), the growth is 3.87% (active) in the assay on DU-145 prostate; 50.4% in the assay on K-562 leukemia; 133% in the assay with MALME-3M melanoma; 0.0846% (active) in the assay with MDA-MB-231 breast; 67.9% with RXF 393 renal; 40.1% in the assay with SF-268 CNS. Besides, the growth in the assay with SF-539 CNS is 67.8%; in the assay on UACC-257 melanoma, 111%; in the assay with M14 melanoma it was 58.7%.
Regarding `O=C(Nc1cccc(-n2cc(-c3ccncc3)c(-c3ccc(Cl)c(O)c3)n2)c1)Nc1cccc(C(F)(F)F)c1`, the growth in the assay with DU-145 prostate is 23.1%; in the assay with K-562 leukemia it was 13.4%; in the assay on MALME-3M melanoma, 1.16% (active); with MDA-MB-231 breast, 21.3%; with RXF 393 renal, 31.3%; in the assay with SF-268 CNS it was 28.5%. For the same compound, the growth was 38.5% in the assay on SF-539 CNS, -11.6% (active) in the assay with UACC-257 melanoma and 16.6% in the assay with M14 melanoma.
On to `O=C(/C=C/c1ccccc1)c1cccc(O)c1`, for which the growth was 56.4% in the assay with DU-145 prostate; 51.3% with K-562 leukemia; 101% in the assay with MALME-3M melanoma; 107% with RXF 393 renal; 85% with SF-268 CNS; 96.8% in the assay on SF-295 CNS. The growth in the assay on UACC-257 melanoma was 99.5%; with M14 melanoma, 68.1%.
With `COc1cc(-c2nn(-c3cccc(NC(=O)Nc4cc(C(F)(F)F)cc(C(F)(F)F)c4)c3)cc2-c2ccncc2)ccc1Cl`, the growth was 3.89% (active) in the assay with DU-145 prostate; -10.7% (active) in the assay on K-562 leukemia; -10.7% (active) in the assay on MALME-3M melanoma; -92% (active) in the assay on MDA-MB-231 breast; -68.1% (active) in the assay on RXF 393 renal; -46.3% (active) in the assay with SF-268 CNS. The growth with SF-539 CNS is -53.5% (active); with UACC-257 melanoma it was -45.1% (active); in the assay on M14 melanoma, -42.1% (active).
In the case of `Cc1ccc(-c2cc3nc(-c4ccccc4)nc(C(Cl)Cl)n3n2)cc1`, the growth in the assay on DU-145 prostate was -93.9% (active); in the assay with K-562 leukemia it was 20.2%; in the assay with MALME-3M melanoma it was -3.1% (active); with MDA-MB-231 breast, -49.7% (active); in the assay with SF-268 CNS, -56.6% (active); in the assay with SF-295 CNS it was -69.8% (active). The results for the growth in the assay on SF-539 CNS, in the assay with UACC-257 melanoma and in the assay on M14 melanoma were -60.4% (active), 18.3% and 96.2%, respectively.

The record behind these values is PubChem BioAssay (NCI).
